High-throughput results: PubChem BioAssay, The Scripps Research Institute Molecular Screening Center
TTR transcr act: activators of transthyretin transcription. SH-SY5Y TTR promoter Gaussia luciferase, luminescence; 100% = recombinant luciferase protein wells. activation, % at 16.7 µM. 1.3% of 92,000 active;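 active means activation above the mean of all tested compounds plus 3 SD, cut at about 9.5% in these data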;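 further: cells exposed to compounds for one day before reading; 0% = median of all test compound wells on the plate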
TTR inh HuH7: decreases TTR transcription in HuH7 cells in activator counter-screen | inhibition, % at 16.7 µM | HuH7 TTR promoter-Gaussia luciferase reporter, luminescence | shares compounds with TTR transcr act | 4% of 1,100 active;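 active means average inhibition above the solvent-only control wells' mean plus 3 SD, cut at about 15% in these data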;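 further: 0% = cells with DMSO only and 100% = cells with inhibitor control FD; inhibitors lower well luminescence so higher value means more inhibition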
TTR up confirm: confirmation of human transthyretin transcription activators; 1,100 tested, under 10 active; activation, % at 16.7 µM; SHSY5Y TTR promoter Gaussia luciferase, luminescence; 100% = purified Lucia enzyme wells, no cells; AID 1117280; shares compounds with TTR transcr act;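 active means mean activation above a set limit taken from the earlier primary screen, cut at about 11% in these data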;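 further: 0% = DMSO-treated cells and 100% = recombinant Lucia luciferase without cells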
* = called active by the depositor. The sample as a whole holds a higher share of hits than the screen did.

SMILES	TTR transcr act	others
O=C(Nc1ccc(CN2CCOCC2)cc1)c1ccc(-c2ccc(Cl)cc2Cl)o1	-4
O=C(Nc1ncccc1Cl)c1cccc(F)c1	12*	TTR inh HuH7=-17;TTR up confirm=0
O=C(Cn1ccccc1=O)c1cccs1	17*	TTR inh HuH7=-12;TTR up confirm=-1
COc1cc(-c2ccc3oc(-c4ccsc4)cc3c2)cc(OC)c1OC	-2
COC(=O)c1ccc(COC(=O)c2cccnc2Cl)cc1	-1
CCOC(=O)Cc1csc(Nc2ccc(Cl)cc2)n1	-1
S=c1[nH]nc(CN2CCCCC2)n1Cc1ccccc1	-2
O=C(CCCOc1ccccc1)N1CCN(S(=O)(=O)c2cccs2)CC1	27*	TTR inh HuH7=-10;TTR up confirm=4
Cc1cccc2c3nc4ccccc4nc3n(C)c12	-1
C[C@H](CO)N1C[C@H](C)[C@@H](CN(C)C(=O)Nc2ccccc2)Oc2ncc(-c3ccc(C#N)cc3)cc2C1=O	0
O=C(N/N=C\C=C\c1ccco1)c1cc(-c2ccc3ccccc3c2)n[nH]1	3
COc1ccccc1C1=NOC(Cn2c(NCC3CCCO3)nc3c2c(=O)n(C)c(=O)n3C)C1 (stereo unspecified)	0
Cc1cccc2cc(C(c3nnnn3C(C)(C)C)N(Cc3ccco3)CC3CCCO3)c(=O)[nH]c12 (stereo unspecified)	-2
CC(C)(C)c1ccc(OCC(=O)N2CCCCCC2)c(Br)c1	0
Cc1cc(NC(=O)CSc2nnnn2-c2ccc(C)c(C)c2)no1	1
CCC(C)(NC(=O)c1ccccc1)C(=O)O (stereo unspecified)	-3
c1nc(NC2CCCC2)c2[nH]cnc2n1	0
CNc1cc(-c2ccc(C(=O)OC)cc2)ncn1	-1
Cc1ccccc1C(=O)OCC(=O)N(C)c1c(N)n(Cc2ccccc2)c(=O)[nH]c1=O	4
O=S(=O)(c1ccc(Cl)nc1)N(Cc1ccccc1)Cc1ccccc1	-3
CCCCn1c(N)c(N(CC(C)C)C(=O)C2=COCCO2)c(=O)[nH]c1=O	-1
CNC(=O)COC(=O)c1cc(=O)[nH]c2ccccc12	1
CSCC[C@H](NC(=O)[C@H]1CC[C@H](CNC(=O)[C@@H]2CCCN2)CC1)C(=O)O	1
N#C/C(=C\c1ccc[nH]1)C(=O)NCC1CCCO1 (stereo unspecified)	11*	TTR inh HuH7=-8;TTR up confirm=0
Cc1sc2ncnc(NCC(c3ccco3)N(C)C)c2c1C (stereo unspecified)	-1
SMILES	TTR transcr act	others
CCOC(=O)Cc1c(Sc2ccccc2)c2ccccc2n1C	1
C[C@]12CC[C@H](O)CC1=C[C@H](O)C1C2CC[C@@]2(C)C1CC[C@@]2(O)C#Cc1ccc(CN)cc1 (stereo partly specified)	12*	TTR inh HuH7=1;TTR up confirm=0
O=C1CC(C(=O)Nc2ccc(Br)cc2)S/C(=N\N=C\c2ccco2)N1 (stereo unspecified)	-2
CCOc1ccccc1N1CCN(Cc2ccc(OC)c(OC)c2)CC1	1
Cn1ccc2c(-c3cccnc3)cc3c(c21)C1CCC3C1 (stereo unspecified)	1
COc1ccc(-n2cc(COC(=O)NCCc3ccccc3)nn2)cc1	11*	TTR inh HuH7=-8;TTR up confirm=-1
c1ccc(-c2cnnc(-c3ccccn3)n2)cc1	-2
O=C(Cc1cccc(NC(=O)C2CCCN(C(=O)C3CCC3)C2)c1)Nc1ccc(C(=O)N2CCOCC2)cc1 (stereo unspecified)	1
CCOCCCNS(=O)(=O)c1ccc(OC)c(Cl)c1Cl	12*	TTR inh HuH7=-21;TTR up confirm=-1
Cc1ccc2nc(NC(=O)c3ccc4c(c3)OCO4)sc2c1	-1
COc1c(F)c(F)c(C(=O)O)c(Nc2ccccc2)c1F	3
Cc1cc(=O)[nH]c(SCC(=O)NC2CCCCCCC2)n1	1
Cc1ccc2c(CN3CCN(CCO)CC3)cc(=O)oc2c1C	-1
Cc1ccccc1-n1c(SCC(=O)Nc2ccccc2)nc2nc3c(cc2c1=O)CCCC3	13*	TTR inh HuH7=-15;TTR up confirm=-1
CCN(c1ccc(OC)cc1)S(=O)(=O)c1nnc(NC(=O)C2CCCCC2)s1	1
O=C(O)CCn1cc(C(=O)O)c(-c2ccccc2)n1	1
CC(C)[C@H](NC(=O)c1ccco1)C(=O)OCC(=O)Nc1cccc(F)c1	0
O=C(Cc1ccccc1)Nc1cccc(-c2nnc(-c3ccco3)o2)c1	-4
COc1cccc(NC(=O)Cn2nnc(C(=O)NCc3cccs3)c2N)c1	-2
CCN(C(=O)CSc1nccc(=O)[nH]1)c1cccc2ccccc12	0
C=CCn1c(COc2ccccc2F)nnc1SCC(=O)Nc1cc(C)on1	0
CCN(C(=O)c1ccc(Cl)c([N+](=O)[O-])c1)c1ccccc1	1
Cc1ccc(N2C(=O)CC(Cn3nc(C)cc3C)C2=O)cc1 (stereo unspecified)	-1
Cc1ccc(C(=O)O/N=C2\CCCc3ccccc32)cc1	23*	TTR inh HuH7=-2;TTR up confirm=0
CS/C(=C/[N+](=O)[O-])Nc1cccc2c1C(C)CC2(C)C (stereo unspecified)	-1
SMILES	TTR transcr act	others
S=C(NCc1cccs1)Nc1cccc2ccccc12	1
COCC(C)NCc1ccc(OC)c(Br)c1 (stereo unspecified)	1
Cc1ccn2c(C(C)O)nnc2c1 (stereo unspecified)	1
CC(C)Cc1nnc(NC(=O)CCN2C(=O)c3ccccc3C2=O)s1	0
CCOCc1nnc(NC(=O)c2ccc(OC)cc2)s1	-3
COC(=O)c1cn(CC(=O)NCc2ccco2)c2ccccc12	0
CN1CCC(N2CCN(C3CN(Cc4ccc(F)cc4)S(=O)(=O)C3)CC2)CC1 (stereo unspecified)	12*	TTR inh HuH7=-7;TTR up confirm=0
CC1=C(C(=O)OC(C)C)C(c2cccs2)N2C(=O)CCSC2=N1 (stereo unspecified)	-2
Cc1ccc(NC(=O)CN2C(=O)S/C(=C\c3ccc(OCC(=O)O)c(Br)c3)C2=O)cc1	0
CCC1(CC)C(=O)Nc2ccccc21	6
O=C(CN1CCN(C(c2ccccc2)c2ccccc2)CC1)Nc1ccc(N2CCOCC2)cc1	0
C=CCCC(=O)N1C[C@H]2CON(C)[C@H]2C[C@H]1c1cccc(Br)c1	-1
COc1ccc(CN(C)CC(=O)NC(=O)Nc2ccccc2F)cc1	11*	TTR inh HuH7=-14;TTR up confirm=0
O=C(N/N=C/c1ccc(O)c(O)c1)N/N=C/c1ccc(O)c(O)c1	11*	TTR inh HuH7=-10;TTR up confirm=-1
CCOC(=O)CC1OC(=O)c2cc3c(cc21)C(=O)OC3CC(=O)OCC (stereo unspecified)	4
O=C(CN1C(=O)c2ccccc2C1=O)Nc1ccc2c(c1)OCO2	9
COc1c(O)cccc1[C@@H](O)C1CCN(CCc2ccc(F)cc2)CC1	70*	TTR inh HuH7=-4;TTR up confirm=0
COc1ccc(OC)c(Nc2c3ccccc3nc3ccccc23)c1	-1
O=C(Nc1ccc(O)c2c(=O)cc(-c3ccccc3Cl)oc12)c1ccc(Cl)c(Cl)c1	4
O=C(O)CCCNS(=O)(=O)Cc1ccccc1	-1
CCOC(=O)C(NC(=O)c1ccccc1)(OCC1(CC)COC1)C(F)(F)F (stereo unspecified)	-3
